# Results published in the supplement of paper PMC6555819.
# Experiments:
# Test in all cases: PBM binding z-score (relative to random genomic background probes); higher = stronger binding; sequences stand for … in GC…GCGATTGACAGCGTAGAATGAAGG
# [1] = test system: PPARg:RXRa DBDmut IVT, anti-RXR (DBD mutation: RXRa K156A/R161A, NR concentration 270 nM, RXRa partner concentration 90 nM)
# In short: (§1)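 The probes on custom Agilent 4×180K protein-binding microarrays were double-stranded, with 34-nt variable regions bearing direct-repeat seeds, single-nucleotide variants, half-site ablations and random human genomic background sequences. Incubation lasted 1 h with ligand-free nuclear receptor dimers in PBS pH 7.4, 2% milk, 0.02% Triton X-100, 1 mM DTT, 0.2 mg/mL BSA and 0.4 mg/ml salmon testes DNA. Antibodies against each partner (one per run) detected bound dimers, and fluorescence scans were regression-normalized. Binding z-scores take the random background probes as reference.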
# [2] = test system: PPARg:RXRa IVT, anti-PPARg (NR concentration 270 nM, RXRa partner concentration 90 nM)
# In short: as §1
# [3] = test system: PPARg DBDmut:RXRa IVT, anti-PPARg (DBD mutation: PPARg1 K132A/R137A, NR concentration 270 nM, RXRa partner concentration 90 nM)
# In short: as §1
# [4] = test system: PPARg DBDmut IVT, anti-PPARg (DBD mutation: PPARg1 K132A/R137A, NR concentration 270 nM)
# In short: as §1
# [5] = test system: PPARg homodimer (NR concentration 180 nM)
# In short: as §1
# [6] = test system: PXR:RXRa (NR concentration 270 nM, RXRa partner concentration 90 nM)
# In short: as §1
# [7] = test system: PXR homodimer (NR concentration 270 nM)
# In short: as §1
# [8] = test system: RARa:RXR (NR concentration 270 nM, RXRa partner concentration 90 nM)
# In short: as §1
# [9] = test system: RARa homodimer (NR concentration 270 nM)
# In short: as §1
# [10] = test system: RARb:RXRa (NR concentration 270 nM, RXRa partner concentration 90 nM)
# In short: as §1
# [11] = test system: RARb homodimer (NR concentration 270 nM)
# In short: as §1
# [12] = test system: RARg:RXRa (NR concentration 270 nM, RXRa partner concentration 90 nM)
# In short: as §1
# [13] = test system: RARg homodimer (NR concentration 270 nM)
# In short: as §1
# [14] = test system: RXRa DBDmut IVT, anti-RXR (DBD mutation: RXRa K156A/R161A, NR concentration 90 nM)
# In short: as §1
# [15] = test system: RXRa homodimer (NR concentration 180 nM)
# In short: as §1
# [16] = test system: THRa:RXRa (NR concentration 90 nM, RXRa partner concentration 90 nM)
# In short: as §1
# [17] = test system: THRa homodimer (NR concentration 90 nM)
# In short: as §1
# [18] = test system: VDR homodimer (NR concentration 270 nM)
# In short: as §1
Sequence,PBM binding z-score [1],PBM binding z-score [2],PBM binding z-score [3],PBM binding z-score [4],PBM binding z-score [5],PBM binding z-score [6],PBM binding z-score [7],PBM binding z-score [8],PBM binding z-score [9],PBM binding z-score [10],PBM binding z-score [11],PBM binding z-score [12],PBM binding z-score [13],PBM binding z-score [14],PBM binding z-score [15],PBM binding z-score [16],PBM binding z-score [17],PBM binding z-score [18]
TCATATAGGTAAATGCTAGGGGAAAGTCCGATCT,4.25,2.11,1.09,1.29,0.609,0.434,0.33,0.628,1.4,0.327,0.135,0.401,0.27,1.85,0.821,0.401,0.433,0.491
TCATATAGGTAATACAGGTGACAGTCGGCATCTA,4.18,3.85,1.35,1.53,1.04,0.765,0.723,1,1.35,0.683,0.657,0.874,0.762,1.5,1.08,0.809,0.0912,-0.0475
CTCGAAAGGTCGGTTGAGGTGAGTATGCGGATAA,0.239,1.05,-0.43,0.0422,1.08,2.93,0.0767,2.11,0.202,3.01,2.57,2.73,2.73,0.85,2.4,5.15,1.43,0.532
CATACAGGGTCAGCTCGGCCAGAGTAGGGACGGC,0.771,2.11,1.08,0.134,0.989,2.02,0.0599,2.97,0.394,4,3.1,4.38,4.49,1.2,3.95,3.01,0.883,0.595
GCTTGTAGTTCAAGGTTAAGAAAGACTAAGCTAA,-0.00904,0.825,0.1,0.576,0.358,1.71,0.883,1.74,0.195,2.61,1.6,2.24,2.5,1.91,2.17,2.09,0.091,0.851
AGTCAAAGTTCAGGACAAGGTAACGTAAAGCACG,-0.163,2.21,1.02,0.792,2.91,3.12,1.58,3.09,1.2,4.38,3.29,5.05,5.13,3.14,3.26,4.05,2.59,2.15
CGTCCAAGGTGATAGGAGGTCAGTGAAGACAGAT,1.37,2.78,0.0253,0.186,1.91,3.57,0.47,2.31,0.367,2.85,3.59,2.56,2.86,0.227,1.88,4.34,1.51,0.846
